TrxR1 substrate = substrates of rat thioredoxin reductase 1 | hit rate 0.01% among 390,000 | Potency, µM (titrated, usually from 114 µM), without a hit: at the top dose activity change, negative = substrate turnover | purified TrxR1 substrate turnover, NADPH consumption readout | AID 588456 | O89049; note: nearly all actives have a fitted effect of over 50% in size
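Rat TrxR1, dispensed at 90 nM, was prereduced with 400 uM NADPH (final) for 5 min at ~22 deg C, then incubated with compound 15 min before 400 uM selenite. A first-read NADPH fluorescence drop versus no-compound background flagged substrates.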
VDR inh = vitamin D3 receptor (human) inhibition; hit rate 0.93% among 400,000; VDR-SRC2-3 peptide fluorescence polarization, 2 h; AID 504847; Potency, µM, inactives show max response, negative = inhibition, hits mostly inhibitors
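After 23 nl compound addition and a short centrifugation, plates sat for 2 hours at ambient temperature; polarization of fluorescence then indicated loss of VDR binding to peptide SRC2-3.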
GLS inhibitor = inhibitors of human glutaminase (GLS); Potency, µM (titrated, usually from 45.5 µM), for the others: at the top dose activity change, negative = inhibition, hits mostly inhibitors; GLS enzymatic activity, qHTS titration; AID 624170; hit rate 0.21% among 410,000; O94925
Target sequence (O94925 whole entry, looked up): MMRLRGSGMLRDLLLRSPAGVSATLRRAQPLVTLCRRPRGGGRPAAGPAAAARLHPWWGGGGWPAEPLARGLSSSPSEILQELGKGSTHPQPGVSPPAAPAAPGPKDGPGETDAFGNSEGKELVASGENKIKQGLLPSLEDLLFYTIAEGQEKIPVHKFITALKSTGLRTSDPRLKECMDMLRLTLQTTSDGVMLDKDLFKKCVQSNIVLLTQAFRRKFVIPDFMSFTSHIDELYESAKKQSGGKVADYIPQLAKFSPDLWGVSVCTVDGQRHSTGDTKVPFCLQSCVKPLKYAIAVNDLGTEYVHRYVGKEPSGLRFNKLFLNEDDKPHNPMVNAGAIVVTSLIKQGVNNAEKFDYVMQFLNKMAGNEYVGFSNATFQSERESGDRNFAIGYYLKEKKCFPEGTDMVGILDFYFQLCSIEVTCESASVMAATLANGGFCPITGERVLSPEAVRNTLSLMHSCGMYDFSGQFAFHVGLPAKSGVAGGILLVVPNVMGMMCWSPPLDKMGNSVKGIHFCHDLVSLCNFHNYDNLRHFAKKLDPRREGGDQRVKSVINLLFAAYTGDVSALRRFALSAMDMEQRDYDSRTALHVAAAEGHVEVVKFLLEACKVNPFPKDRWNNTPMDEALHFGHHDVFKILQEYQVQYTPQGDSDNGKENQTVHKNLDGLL
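Glutamate formation by hKGA was monitored fluorometrically using coupled glutamate oxidase, HRP and Amplex Red. Substrate was added as 1 mM L-glutamine solution; incubation was 30 min at RT after an initial read.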
KAT2A inh = inhibitors of human GCN5L2 histone acetyltransferase; GCN5L2 HAT assay, ThioGlo1 CoA-SH fluorescence; hit rate 0.21% among 390,000; Potency, µM (top dose mostly 58.9 µM), for the others: top-dose activity change, negative = inhibition, most hits filed as inhibitors; AID 504327; Q92830
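Preincubate 20nM GCN5L2 with compound 15 min, RT → add 50uM ThioGlo1 + 75uM H3(1-25) + 70uM acetyl-CoA → read fluorescence 0 and 20 min. Primary qHTS; fluorescent artifacts likely.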
Sfp PPTase inh = blocks B. subtilis Sfp PPTase activity. AID 1490. Biochemical Sfp PPTase activity, qHTS. Potency, µM, without a hit: largest response in the series, negative = inhibition, actives largely listed as inhibitors. hit rate 3.5% among 310,000;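 note: the enzyme is Sfp with the accession as filed and its product quenches rhodamine fluorescence; 0% = enzyme reaction without inhibitor and -100% = no enzyme wells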
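After 15 min at room temperature with compound, 15 nM Sfp received 5 uM rhodamine-CoA plus 12.5 uM BHQ-2-ybbR (50 mM Hepes pH 7.6, 10 mM MgCl2). Rate came from the fluorescence difference over 30 min, ex 525/em 598 nm.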
TrxR1 inh = inhibitors of rat thioredoxin reductase 1 | O89049 | recombinant rTrxR1, NADPH fluorescence consumption, selenite substrate | Potency, µM (series often up to 114 µM), for the others: top-dose activity change, negative = inhibition, most hits filed as inhibitors | hit rate 1% among 390,000; note: nearly all actives have a fitted effect of over 65% in size
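Rat TrxR1 (90 nM in the dispensed reagent) was pre-reduced with 400 uM NADPH for 5 min at room temperature, then incubated with compound for 15 min. After 400 uM selenite was added, NADPH fluorescence (Ex 340/Em 450 nm) was followed for 8 min.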
* = called active by the depositor; ? = inconclusive; · = no result given; ! = not confirmed by another sample; [ ] = dose if it differs, or a comment. Rows were chosen to be rich in hits. Some 3.8% of all compounds tested hit in one or more screens of this group. Calls come from the whole dose curve; as a rule, active = well fitted curve in the direction sought with a large enough effect; inconclusive = small, poorly fitted or top-dose-only effect, or another doubt; inactive = no such curve, though single readings can be large; an effect the other way counts as inactive or inconclusive. Unless noted, % is set by controls: 0 for no effect and ±100 for the full control effect; potency is the fitted concentration of half-maximal effect.

SMILES	TrxR1 substrate	VDR inh	GLS inhibitor	KAT2A inh	Sfp PPTase inh	TrxR1 inh
NC(Cc1ccc(F)cc1)c1csc(Nc2cnccn2)n1 (configuration not stated)	·	·	16.9%	·	·	·
O=c1c2ccccc2nc(CN2CCOCC2)n1-c1ccccc1F	5.7%	-20.1%	0.2%	-17.9%	10.7%	1.2%
Cn1cccc1C(=O)OCC(=O)NCc1cccs1	7.3%[57.1 µM]	?	-4.4%	-4.3%	·	11.8%[57.1 µM]
CN(C)c1ccc(/C=C2/C(=O)NC(=O)N(Cc3ccco3)C2=O)cc1	-14.9%	?	-25.9%	-8.7%	-18.9%	50.1µM*
CCC(=O)OC1(c2cccc(C)c2)CC(C)N(C)CC1C (configuration not stated)	-6.8%	-6.7%	4.0%	1.1%	8.7%	-7.6%
O=C(c1ccccc1)c1ccc(N=Nc2c(O)[nH]c(=O)[nH]c2=O)cc1	-4.2%	-3.8%	10µM*	-7.8%	6.6%	16.5%
Cc1o[nH]c(=O)c1C[C@H](N)C(=O)O	·	15.4%	·	0.0%	79.4µM*!	·
Cn1c(O)c(C=NC2CCCCCC2)c(=O)[nH]c1=S	2.0%	1.3%	-6.0%	-0.3%	16.1%	16.2%
C[C@]12Cc3nonc3C[C@@H]1CC[C@@H]1[C@@H]2CC[C@@]2(C)[C@H]1CC[C@]2(C)O	·	-2.9%	5.0%	-8.1%	2.6%	·
CCOc1ccc(-n2c(-c3cccs3)nc3ccccc3c2=O)cc1	-4.2%	0.6%	-4.9%	-0.2%	3.4%	22.5%
CC[C@H](C)/C=C(C)/C=C/C1=CC2=C(Cl)C(=O)[C@](C)(OC(C)=O)C(=O)C2=CO1	-2.2%	?	5.2%	?	·	50.1µM*
CCOC(=O)c1cccc(C2=C(CNC(C)=O)[C@H]3CC[C@@H](C2)N3Cc2ccccc2)c1	·	·	3.3%	·	·	·
O=C(Nc1cccc(F)c1)N1CC2(CCNCC2)C1	·	39.8µM*	·	-3.7%	?	·
Nc1cccc2c(O)cccc12	31.8%[57.1 µM]	-3.5%	12.6µM*	·	·	17.6%[57.1 µM]
C[C@@H]1CN([C@H](C)CO)C(=O)CCCn2nncc2CO[C@@H]1CN(C)C(=O)Oc1ccc2ccccc2c1	·	·	10.5%	·	·	·
COc1ccc(NC(=O)CN2CC=C(c3ccccc3)CC2)cc1S(=O)(=O)N1CCOCC1	4.8%[57.1 µM]	-22.8%	-8.5%	-8.5%	4.3%	14.4%[57.1 µM]
O=C(O)[C@H]1NC[C@H]2C[C@H]21	-0.8%[57.1 µM]	-17.6%	5.4%	-0.9%	-1.7%	-0.1%[57.1 µM]
CCOc1ccc(NC(=O)CCNC(=O)N2C[C@H]3C[C@@H](C2)c2cccc(=O)n2C3)cc1	-2.2%	-7.1%	8.1%	?	16.8%	3.6%
CC(=O)NC1N=C(C)N(c2ccccc2)C1=O (configuration not stated)	2.2%[57.1 µM]	?	10.3%	-9.9%	39.8µM*	-3.2%[57.1 µM]
Cn1c(O)c(/C=C2\C=Nc3ccccc32)c(=O)n(C)c1=O	-0.3%	-14.7%	-2.3%	-8.8%	22.4%	-7.6%
CCn1c(NN=O)nc2ccccc21	-5.7%	-9.7%	6.4%	3.6%	50.1µM*	-6.0%
Cn1c(O)c(/C=C2\C=c3ccccc3=NC2=O)c(=O)n(C)c1=O	-5.0%	79.4µM*	-18.1%	-5.2%	44.7µM*	35.5µM*
CC(C)c1cccc(O)c(=O)c1	-7.0%[57.1 µM]	?	14.5%	-5.2%	56.2µM*!	-1.2%[57.1 µM]
C/C=C1\C[N@@+]2(C)CC[C@@]34C(=C(C=O)[C@H]1C[C@H]32)Nc1ccccc14	·	6.2%	·	?	35.5µM*	·
CCOC(=O)C1CCN(/C=C2/C(=O)NC(=S)N(c3ccccc3F)C2=O)CC1	-1.1%	-14.2%	6.9%	-16.9%	-8.8%	-0.3%
SMILES	TrxR1 substrate	VDR inh	GLS inhibitor	KAT2A inh	Sfp PPTase inh	TrxR1 inh
COc1cc(OC)cc(C(=O)Nc2ccc(Br)cc2C(=O)c2ccccc2)c1	-10.1%	?	0.9%	-4.8%	35.5µM*	8.3%[57.1 µM]
CCn1nc(/C=C/c2ccccc2)nc2c(=O)n(C)c(=O)nc1-2	15.8µM*	?	-3.7%	-2.4%	?	?
O=C(O)c1ccccc1-c1c2cc(Br)c(=O)cc-2oc2[c]([Hg])c(O)c(Br)cc12	·	2.24µM*	-20.2%[20 µM]	3.16µM*!	2µM*!	·
COc1cc(C(=O)Nc2ccc(Br)cc2C(=O)c2ccccc2Cl)cc(OC)c1OC	-11.7%	-11.6%	0.9%	3.8%	7.1%	-13.2%
N#CC(C#N)=NNc1ccc([N+](=O)[O-])cc1	?	?	4.3%	1.4%	8.6%	22.4µM*
CCN(CC)c1ccc(/C=C2/C(=O)NC(=O)N(Cc3ccco3)C2=O)cc1	-7.5%	?	15.3%	1.1%	50.1µM*	35.5µM*
On1ccccc1=S	-5.6%	22.4µM*	49.5%	12.6µM*	·	?
Cc1ccc(/C=C2\C(=O)NC(=S)N(c3ccc(F)cc3)C2=O)s1	-15.8%[57.1 µM]	35.5µM*	0.0%	-23.5%	-2.7%	10µM*
COc1cc(C(c2c(C)[nH]n(-c3ccccc3)c2=O)c2c(C)[nH]n(-c3ccccc3)c2=O)cc(OC)c1OC	-5.8%	?	-1.1%	-8.6%	-7.9%	?
C[C@@H]1O[C@@H](O[C@H]2CC[C@@H](O[C@H]3[C@H](O)C[C@H](c4ccc5c(c4O)C(=O)C4=C(C5=O)[C@@]5(O)C(=O)C[C@](C)(O[C@H]6CC[C@H](O[C@H]7C=CC(=O)[C@H](C)O7)[C@H](C)O6)C[C@@]5(O)C=C4)O[C@@H]3C)O[C@H]2C)C=CC1=O	·	2µM*	·	-42.1%	5.01µM*	·
O=C(O)C1C2CCC(O2)C1C(=O)Nc1cccc(Br)c1 (configuration not stated)	-1.7%	-16.3%	6.5%	-4.1%	11.6%	10.0%
NC(=O)C1=CN(C2OC(COP(=O)(O)OP(=O)(O)OC[C@H]3O[C@@H](n4cnc5c(N)ncnc54)[C@H](OP(=O)(O)O)[C@@H]3O)C(O)C2O)C=CC1 (some centres not stated)	12.4%[57.1 µM]	8.4%	·	-19.1%	·	21.6%[57.1 µM]
Cc1ccc(-c2nnc(Nc3ccc(O)cc3)c3ccccc23)cc1S(=O)(=O)N1CCOCC1	-10.3%	?	23.1%	0.4%	·	-17.6%
CCOc1ccc(S(=O)(=O)O)c2cccnc12	·	1.5%	8.8%	-23.6%	70.8µM*	·
Cc1cc(OC(=O)N(C)C)n(-c2ccccc2)n1	-15.8%	0.7%	6.0%	-14.5%	9.0%	-21.8%
O=C(O)c1cccc(N=Nc2c(O)[nH]c(=O)[nH]c2=O)c1	4.6%	-9.1%	4.5%	-0.7%	-1.2%	10.9%
CC1=CC2OC3CC4OC(=O)C=CC=CC(=O)OCCC(C)C(O)C(=O)OCC2(CC1O)C4(C)C31CO1 (configuration not stated)	2.1%[11.4 µM]	-21.4%	-0.6%	·	·	5.5%[11.4 µM]
Nc1cccc2c(N)cccc12	·	·	54.0%[99.4 µM]	·	·	·
Cn1c(O)c(/C=C2\N=c3ccccc3=C2CCNC(=S)NC2CC2)c(=O)n(C)c1=O	0.9%	70.8µM*	-16.2%	-14.3%	31.6µM*	?
C=CCSC1=N/C(=C\c2cc(OC)c3c(c2)OCO3)C(=O)S1	-7.2%	-4.8%	9.7%	-3.3%	17.8µM*	-23.2%

Compound activity: PubChem BioAssay, National Center for Advancing Translational Sciences (NCATS)
